# This is a sample that favours compounds with a hit; in the whole collection about 18% have one here.
# DT40 TDP1 no CPT: qHTS for Inhibitors of human tyrosyl-DNA phosphodiesterase 1 (TDP1): qHTS in cells in absence of CPT | DT40 Tdp1-/- hTDP1 cells, no CPT, ATP luminescence, 48 h | Potency, µM (titrated, usually from 46.2 µM), inactives show at the highest dose activity change, negative = growth inhibition, actives largely listed as inhibitors | 420,000 tested, 15% active; note: potency is the fitted concentration of half-maximal effect; % is set by controls: 0 for no effect and ±100 for the full control effect; nearly all actives have a fitted effect of over 55% in size
#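 DT40 Tdp1-/-;hTDP1 cells, no CPT (DMSO vehicle only), 400 cells/well; compounds pin-transferred; ≥48 hr, 37 °C; CellTiter-Glo 30 min RT dark, luminescence read.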
# TDP1 block: qHTS Assay for Inhibitors of Tyrosyl-DNA Phosphodiesterase (TDP1); Tyrosyl-DNA phosphodiesterase 1 (Homo sapiens), Q9NUW8; recombinant TDP1, AlphaScreen DNA substrate cleavage; Potency, µM (top dose mostly 130 µM), for the others: at the highest dose activity change, negative = inhibition, usual class: inhibitors; 350,000 tested, 0.28% active; AID 485290, 2010; note: potency is the fitted concentration of half-maximal effect; % is set by controls: 0 for no effect and ±100 for the full control effect; nearly all actives have a fitted effect of over 40% in size
# Target sequence (Q9NUW8 whole entry, looked up): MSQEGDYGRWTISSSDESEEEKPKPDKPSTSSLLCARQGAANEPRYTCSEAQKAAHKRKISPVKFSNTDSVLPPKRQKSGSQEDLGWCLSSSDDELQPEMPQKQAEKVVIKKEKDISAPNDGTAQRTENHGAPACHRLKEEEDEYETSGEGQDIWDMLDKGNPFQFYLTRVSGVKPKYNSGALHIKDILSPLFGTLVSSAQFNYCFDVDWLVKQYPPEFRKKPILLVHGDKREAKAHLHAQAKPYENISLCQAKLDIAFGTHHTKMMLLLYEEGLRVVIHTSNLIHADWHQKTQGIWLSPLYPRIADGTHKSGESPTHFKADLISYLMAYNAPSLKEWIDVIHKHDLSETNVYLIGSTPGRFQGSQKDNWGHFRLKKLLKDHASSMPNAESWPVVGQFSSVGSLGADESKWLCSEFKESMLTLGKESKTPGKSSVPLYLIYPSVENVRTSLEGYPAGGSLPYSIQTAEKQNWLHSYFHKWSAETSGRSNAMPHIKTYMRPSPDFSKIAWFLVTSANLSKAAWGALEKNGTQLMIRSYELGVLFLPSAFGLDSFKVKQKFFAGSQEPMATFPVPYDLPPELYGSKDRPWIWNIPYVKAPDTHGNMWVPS
#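 Enzyme-compound mixtures sat 15 min at room temperature, followed by a 5 min reaction with 15 nM final substrate and 10 min with AlphaScreen beads. Recombinant human Tdp1 was used at 1 nM final.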
# IL1B secr inh: qHTS for Inhibitors of Inflammasome Signaling: IL-1-beta AlphaLISA Primary Screen; THP-1 LPS/ATP IL-1B secretion, AlphaLISA, 16 h; stronger effect = lower value; activity change, % at 57.5 µM; 360,000 tested, 4.7% active; AID 743279, 2014; in the data active = activity change below about -50%; inconclusive = mostly about -30% to -49%; note: % is set by controls: 0 for no effect and ±100 for the full control effect
#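 Secreted IL-1B measured by AlphaLISA bead assay after 16 h compound exposure of THP-1 cells; compounds (final up to 57.5 uM) added 1 h before LPS (250 ng/mL) and ATP (1.25 mM) stimulation; lower signal means less secretion.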
# DT40 TDP1 CPT: qHTS for Inhibitors of human tyrosyl-DNA phosphodiesterase 1 (TDP1): qHTS in cells in presence of CPT; chicken DT40 Tdp1-/-;hTDP1 cells + 20 nM CPT, ATP luminescence, 48 h; Potency, µM (titrated, usually from 46.2 µM), without a hit: top-dose activity change, negative = growth inhibition, most hits filed as inhibitors; 420,000 tested, 12% active; AID 686979, 2013; note: potency is the fitted concentration of half-maximal effect; % is set by controls: 0 for no effect and ±100 for the full control effect; nearly all actives have a fitted effect of over 55% in size
#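 Cell growth measured by CellTiter-Glo luminescence after a minimum 48 h, 37 C compound exposure with 20 nM CPT in Tdp1-knockout DT40 cells stably expressing hTDP1, seeded 400/well; qHTS titration format.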
# HepG2 viability: qHTS for Inhibitors of TGF-b: Cytotox Counterscreen; HepG2 CAGA-GFP viability, ATP luminescence, 18 h; 410,000 tested, 0.76% active; Potency, µM (highest dose often 46.1 µM), without a hit: top-dose activity change, negative = cytotoxicity, usual class: cytotoxic; note: potency is the fitted concentration of half-maximal effect
#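 CellTiter-Glo luminescence gave cytotoxicity after 18 hours at 37 degrees C. The cells were HepG2 CAGA-GFP in 1% FBS DMEM, stimulated with 500 pg/mL TGF-beta after compound addition. %Activity was normalised to no-cell wells (complete cell-killing) and DMSO (no toxicity), and curves were fitted and classified.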
# TGFb inhibitor: qHTS for Inhibitors of TGF-b; HepG2 CAGA-GFP TGF-b/SMAD3 reporter, GFP fluorescence, 18 h; TGF-beta stimulated, 500 pg/mL final; Potency, µM (series often up to 46.1 µM), without a hit: at the highest dose activity, negative = inhibition, usual class: inhibitors; 410,000 tested, 1.2% active; AID 588855, 2011; note: potency is the fitted concentration of half-maximal effect; % is set by controls: 0 for no effect and ±100 for the full control effect; nearly all actives have a fitted effect of over 65% in size
#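 Per well, imaged GFP fluorescence of HEPG2 CAGA-GFP cells gives the signal; cells get compound, then TGF-beta (500 pg/mL final), 18 h at 37 degrees C; %Activity versus -TGF-beta and +DMSO controls.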
# * marks the source's active call; other numbers are inactive results; ? = inconclusive; / = no result shown; [ ] = remark or other dose. Unless noted, calls come from the whole dose curve; as a rule, active = well fitted curve in the direction sought with a large enough effect; inconclusive = small, poorly fitted or top-dose-only effect, or another doubt; inactive = no such curve, though single readings can be large; an effect the other way counts as inactive or inconclusive.
SMILES,DT40 TDP1 no CPT,TDP1 block,IL1B secr inh,DT40 TDP1 CPT,HepG2 viability,TGFb inhibitor
CN(CC(=O)Nc1ccc(Cl)c(Cl)c1)CC(=O)Nc1ccc2c(c1)OCO2,4.2%,1.8%,-56.8*,?,-27.3%,?
S=C(c1ccc(-c2ccccc2Cl)o1)N1CCCCC1,16.4µM*,0.0%,-10.5,?,-41.6%,?
CC[n+]1ccc(C[n+]2ccccc2)c2ccccc21,-25.1%,22.4µM*,15.2,-0.4%,-38.5%,-38.2%
COc1ccc([C@H]2CC(=O)C=C(c3ccc(F)cc3OCc3ccccc3)C2)cc1OC,20.6µM*,1.9%,?,?,-24.9%,-12.3%
COc1cc(CNC(=O)c2ccc3c(c2)S(=O)(=O)c2ccccc2C3=O)cc(OC)c1,?,/,-15.0,?,-7.9%,4.1%
Cc1nc(SCC(=O)c2cc3ccccc3oc2=O)c(C#N)c(-c2cccs2)c1C(=O)Nc1ccccc1,?,6.2%,-3.0,20.6µM*,-20.0%,-23.7%
Cc1noc(C)c1S(=O)(=O)N1CCC(C(=O)N2CCN(c3cccc(C(F)(F)F)c3)CC2)CC1,3.26µM*,2.5%,/,5.17µM*,-31.5%,?
CCc1ccc(C2c3[nH]c4ccccc4c3CCN2C(=O)CN2CCN(CC)CC2)cc1 (configuration not stated),25.9µM*,0.0%,-72.3*,?,12.6µM*,?
Cc1cccc(NC(=O)/C(C#N)=C/c2ccc(C)o2)c1,-23.7%,1.9%[2.28 µM],/,-20.9%,-16.7%,3.8%
COc1ccc(-c2nc(C#N)c(N3CCC(C(N)=O)CC3)o2)cc1,-24.4%,3.9%,-0.6,13.3%,-10.0%,?
CCN1CCN(c2nc3ccccc3nc2C(C#N)C(=O)OCc2ccccc2)CC1 (configuration not stated),?,8.8%,-10.0,23.1µM*,-37.9%,-6.0%
O=C(NCC1CCCN1S(=O)(=O)c1cccs1)c1ccc([N+](=O)[O-])cc1 (configuration not stated),?,/,0.2,?,2.5%,6.2%
N#Cc1ccccc1S(=O)(=O)N1CCCC(c2nc3c(nnn3Cc3cccc(Cl)c3)c(=O)[nH]2)C1 (configuration not stated),?,7.0%,/,?,-11.6%,0.0%
Cc1csc(C(=O)NCC(=O)NNC(=O)c2cccc(Cl)c2)c1,15.5%,0.0%,-2.7,4.9%,1.0%,1.3%
COC(=O)c1c(-c2ccccc2)c(-c2ccccc2)nn(C)c1=O,?,4.7%,10.7,?,-3.7%,-1.7%
O=C(CSc1nc2ccccc2c(=O)n1Cc1ccco1)c1ccc(F)cc1,23.1µM*,-1.0%,0.1,11.6µM*,-25.6%,-13.1%
Cc1ccc2nc(N/N=C/c3ccccc3F)nc(-c3ccccc3)c2c1,?,-0.6%,-52.6*,?,3.6%,3.2%
CCn1cc(C(=O)O)c(=O)c2cc(F)c(N3CCN(C(=S)NC(=O)c4cc(OC)cc(OC)c4)CC3)cc21,?,44.7µM*,0.9,?,-9.0%,-1.1%
O=C(NCCc1ccccc1)c1cc(-c2ccccc2)nc2n[nH]c(-c3ccccc3)c12,?,2.7%,/,?,-54.3%,?
Cc1ccc(-c2nc3ccccc3nc2-c2ccccc2)cc1,14.6µM*,79.4µM*,-12.5,?,-28.9%,-22.1%
CC(C)c1nnc(NC(=O)CCC(=O)Nc2ccc3cn[nH]c3c2)s1,-6.8%,-4.7%,47.6,-8.9%,0.3%,?
CC(C)(C)C(=O)/C=c1\s/c(=C\c2ccc(-c3ccc([N+](=O)[O-])cc3)o2)c(=O)n1CC(=O)NC(N)=O,23.1µM*,5.5%,40.2,?,3.0%,26.1%
CN(C)C(CNC(=O)c1ccco1)c1cccs1 (configuration not stated),2.3%,0.0%,4.7,3.8%,3.0%,-3.0%
O=C(c1cn(C2CCCN(Cc3cc(Cl)ccc3O)C2)nn1)N1CCCCC1 (configuration not stated),-11.6%,/,/,7.5%[9.04 µM],/,/
OC(c1cc(Cl)cc(Cl)c1)c1ncc(-c2ccccc2F)[nH]1 (configuration not stated),?,/,2.8,?,-75.4%,?
SMILES,DT40 TDP1 no CPT,TDP1 block,IL1B secr inh,DT40 TDP1 CPT,HepG2 viability,TGFb inhibitor
Cn1cnc(S(=O)(=O)N2CCC(C(=O)Nc3ccc(F)cc3F)CC2)c1,-16.2%,6.2%,/,9.5%,0.2%,-18.6%
N/C(=N\OC(=O)COc1ccc2ccccc2c1)c1ccncc1,?,0.0%,-15.2,20.6µM*,-34.4%,-10.0%
COc1ccc(NC(=O)c2cccnc2NCCc2ccccc2)cc1,?,0.0%,-3.3,20.6µM*,-31.4%,0.0%
O=C(NNc1c2ccccc2nc2ccccc12)c1ccc(O)cc1,?,4.1%,-21.6,13µM*,-2.3%,-0.5%
c1ccc(CCCCN2C(Nc3ccccc3)=NC[C@@H]2Cc2ccccc2)cc1,23.1µM*,-3.6%,-55.3*,?,-26.5%,-21.8%
O=C(CNS(=O)(=O)c1ccc2ccccc2c1)OCc1csc(-c2ccccc2)n1,20.6µM*,2.7%,-7.7,?,-24.7%,-5.8%
Cc1oc(-c2ccccc2NC(=O)C2CCC2)nc1CNC(=O)c1ccccn1,-20.9%,/,/,-29.4%,/,/
Cc1cccc2c(=O)cc(CSCC(=O)Nc3ccc(Cl)cc3)[nH]c12,-28.6%,/,/,-27.3%,4.9%,-21.0%
CC1(C)C=Cc2c(c3c(c4c(=O)c(-c5ccc(O)cc5)coc24)OC(C)(C)CC3)O1,25.9µM*,7.2%,?,18.4µM*,-83.1%,14.1µM*

# From PubChem
